Measured values published in the supplement of paper PMC7380943.
Structures can show the parent of a compound that is named as a salt.

Columns and labels:
[1] = system: CLZ3 (HCA2 human fibroblast dual HR-NHEJ reporter); assay: NHEJ repair efficiency (GFP+ cells) relative to control (log10 fold); higher = more non-homologous end joining; settings: 5 µM; doxycycline 0.5 ug/mL
[2] = system: CLZ3 (HCA2 human fibroblast dual HR-NHEJ reporter); assay: HR repair efficiency (tdTomato+ cells) relative to control (log10 fold); higher = more homologous recombination; settings: 5 µM; doxycycline 0.5 ug/mL
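Wherever HR repair efficiency (tdTomato+ cells) relative to control is given: compound given one day before doxycycline, which switches on I-SceI endonuclease expression to create double-strand breaks within the integrated reporter.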
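Wherever NHEJ repair efficiency (GFP+ cells) relative to control is given: compound given one day ahead of doxycycline, which switches on I-SceI endonuclease to cut the chromosomally integrated reporter and create DSBs.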

Row | Compound | NHEJ repair efficiency (log10) [1] | HR repair efficiency (log10) [2]
1 | COc1ccc(-c2oc3c(CC=C(C)C)c(O[C@@H]4O[C@H](CO)[C@@H](O)[C@H](O)[C@H]4O)cc(O)c3c(=O)c2O[C@@H]2O[C@@H](C)[C@H](O)[C@@H](O)[C@H]2O[C@@H]2O[C@@H](C)[C@H](O)[C@@H](O)[C@H]2O)cc1 [Epimedin C] | -0.0776 | -0.0883
2 | COc1ccc2c(OC)c3ccoc3nc2c1OC [Skimmianine] | -0.0606 | 0.00427
3 | COc1cc(-c2coc3cc4c(c(OC)c3c2=O)OCO4)cc(OC)c1OC [Irisflorentin] | -0.0524 | 0.0727
4 | Cc1cc(=O)c2c(O)c3c(cc2o1)OC(C)(C)[C@@H](O[C@@H]1O[C@H](CO)[C@@H](O)[C@H](O)[C@H]1O)C3 [Sec-O-Glucosylhamaudol] | -0.132 | -0.0801
5 | COc1cc2ccc(=O)oc2cc1OC [Scoparone] | 0.0322 | 0.0853
6 | COc1ccc2cc3[n+](cc2c1OC)CCc1cc2c(cc1-3)OCO2 [Berberine hydrochloride] | -0.127 | -0.283
7 | C[C@H]1[C@H](C)CC[C@]2(C(=O)O)CC[C@]3(C)C(=CC[C@@H]4[C@@]5(C)CC[C@H](O)C(C)(C)[C@@H]5CC[C@]43C)[C@H]12 [Ursolic Acid] | 0.324 | -0.12
8 | OCCc1ccc(O)cc1 [Tyrosol] | 0.117 | 0.306
9 | O=C(O)c1ccc(O)c(O)c1 [3,4-Dihydroxybenzoic acid] | 0.00743 | -0.033
10 | O=c1cc(-c2ccccc2)oc2cc(O)c(O)c(O)c12 [Baicalein] | 0.203 | 0.17
11 | Cn1c(=O)c2c(ncn2CC(O)CO)n(C)c1=O (configuration not stated) [Diprophylline] | 0.137 | 0.116
12 | O=C(O)/C=C/C(=O)O [Fumaric Acid] | 0.0532 | 0.136
13 | COc1cc(-c2oc3cc(O)cc(O)c3c(=O)c2O[C@@H]2O[C@H](CO)[C@@H](O)[C@H](O)[C@H]2O)ccc1O [Isorhamnetin-3-O-Glucoside] | -0.0722 | -0.00603
14 | OC[C@H]1O[C@@H](Oc2cc3c(O)cc(O)cc3[o+]c2-c2ccc(O)c(O)c2)[C@H](O)[C@@H](O)[C@@H]1O [Cyanidin3-o-glucoside] | -0.035 | 0.142
15 | Oc1ccc2c(c1)OC[C@]1(O)Cc3cc(O)c(O)cc3[C@H]21 [Brazilin] | -0.0322 | -0.00638
16 | C/C=C1\[C@H]2C=C(C)C[C@]1(N)c1ccc(=O)[nH]c1C2 [Huperzine-A] | 0.0591 | 0.0391
17 | Cn1cnc2c1c(=O)[nH]c(=O)n2C [Theobromine] | -0.0855 | 0.141
18 | C[C@@H]1CC[C@@]2(NC1)O[C@H]1C[C@H]3[C@@H]4CC=C5C[C@@H](O[C@@H]6O[C@H](CO)[C@H](O)[C@H](O[C@@H]7O[C@H](CO)[C@@H](O)[C@H](O)[C@H]7O)[C@H]6O[C@@H]6O[C@@H](C)[C@H](O)[C@@H](O)[C@H]6O)CC[C@]5(C)[C@H]4CC[C@]3(C)[C@H]1[C@@H]2C [Solasonine] | -0.000957 | 0.0163
19 | O=C(O)/C=C/c1ccc(O)c(O)c1 [Caffeic acid] | 0.0395 | 0.0424
20 | C[C@H](CC[C@@]1(O)O[C@H]2C[C@H]3[C@@H]4CC=C5C[C@@H](O[C@@H]6O[C@H](CO)[C@@H](O[C@@H]7O[C@@H](C)[C@H](O)[C@@H](O)[C@H]7O)[C@H](O)[C@H]6O[C@@H]6O[C@@H](C)[C@H](O)[C@@H](O)[C@H]6O)CC[C@]5(C)[C@H]4CC[C@]3(C)[C@H]2[C@@H]1C)CO[C@@H]1O[C@H](CO)[C@@H](O)[C@H](O)[C@H]1O [Protodioscin] | -0.00725 | -0.042
21 | O=c1c(O)c(-c2ccc(O)c(O)c2)oc2cc(O)cc(O)c12 [Quercetin] | -0.047 | 0.086
22 | COc1cc2c(=O)c(-c3ccc(O)cc3)coc2cc1O [Glycitein] | 0.0336 | 0.1
23 | C[C@H](CCC(=O)O)[C@H]1CC[C@H]2[C@@H]3[C@H](O)C[C@@H]4C[C@H](O)CC[C@]4(C)[C@H]3C[C@H](O)[C@]12C [Cholic acid] | -0.0347 | -0.0733
24 | O=C(/C=C/c1ccc(O)cc1)OC[C@H]1O[C@@H](Oc2c(-c3ccc(O)cc3)oc3cc(O)cc(O)c3c2=O)[C@H](O)[C@@H](O)[C@@H]1O [Tiliroside] | -0.00145 | -0.0226
25 | COc1cc2c(cc1OC)[C@@H]1Cc3ccc(OC)c(OC)c3CN1CC2 [Rotundine] | -0.0594 | 0.112
26 | CC(CCC(OC1OC(COC2OC(CO)C(O)C(O)C2O)C(O)C(O)C1OC1OC(CO)C(O)C(O)C1O)C(C)(C)O)C1CCC2(C)C3CC=C4C(CCC(OC5OC(COC6OC(CO)C(O)C(O)C6O)C(O)C(O)C5O)C4(C)C)C3(C)C(O)CC12C (configuration not stated) [Mogroside Ⅴ] | -0.025 | 0.0038

Row | Compound | NHEJ repair efficiency (log10) [1] | HR repair efficiency (log10) [2]
27 | CC(/C=C/C=C(\C)C(=O)O[C@@H]1O[C@H](CO)[C@@H](O)[C@H](O)[C@H]1O)=C\C=C\C=C(C)\C=C\C=C(/C)C(=O)O[C@@H]1O[C@H](CO[C@@H]2O[C@H](CO)[C@@H](O)[C@H](O)[C@H]2O)[C@@H](O)[C@H](O)[C@H]1O [Crocin Ii] | -0.0199 | 0.0485
28 | COc1cc2c(cc1OC)[C@@H]1Cc3ccc(OC)c(OC)c3CN1CC2 [Tetrahydropalmatine] | -0.0787 | 0.0375
29 | O=c1ccc2ccc(O)cc2o1 [Umbelliferone] | 0.115 | 0.269
30 | C[C@@H]1CC[C@]2(C(=O)O)CC[C@]3(C)C(=CC[C@@H]4[C@@]5(C)CC[C@H](O)[C@@](C)(CO)[C@@H]5CC[C@]43C)[C@@H]2[C@]1(C)O [Rotundic Acid] | -0.0308 | 0.0236
31 | CCCCCC=CC(=O)CCc1ccc(O)c(OC)c1 [6-Shogaol] | -0.0185 | -0.0794
32 | COc1cc(C[C@H](C)[C@H](C)Cc2ccc3c(c2)OCO3)ccc1O [Anwuligan] | 0.0149 | 0.0747
33 | C[C@@H]1CC[C@@]2(OC1)O[C@H]1C[C@H]3[C@@H]4CC=C5C[C@@H](O[C@@H]6O[C@H](CO)[C@@H](O)[C@H](O[C@@H]7O[C@H](CO)[C@@H](O)[C@H](O)[C@H]7O)[C@H]6O[C@@H]6O[C@@H](C)[C@H](O)[C@@H](O)[C@H]6O)CC[C@]5(C)[C@H]4CC[C@]3(C)[C@H]1[C@@H]2C [Gracillin] | -0.154 | -0.0532
34 | COc1ccc(C(=O)O)cc1 [Anisic Acid] | 0.0832 | 0.118
35 | C=C1CC[C@@H]2[C@](C)(CO)[C@H](O)CC[C@@]2(C)[C@H]1C/C=C1\C=COC1=O [Dehydroandrographolide] | 0.015 | 0.116
36 | COc1c(O)cc2oc(-c3ccccc3)cc(=O)c2c1O [Oroxylin-A] | -0.22 | 0.0535
37 | O=C1C=C2C=C[C@@H](O)[C@H](O)[C@H]2O1 [Griffonilide] | 0.0786 | 0.00766
38 | O=C(OCC1=C[C@@H](O)[C@@H]2C=CO[C@@H](O[C@@H]3O[C@H](CO)[C@@H](O)[C@H](O)[C@H]3O)[C@H]12)c1ccc(O)cc1 [Agnuside] | -0.062 | 0.106
39 | COC(=O)c1ccccc1O[C@@H]1O[C@H](CO[C@@H]2OC[C@@H](O)[C@H](O)[C@H]2O)[C@@H](O)[C@H](O)[C@H]1O [Gaultherin] | -0.0565 | -0.122
40 | CC(C)C(C)C(O)C(O)C(C)C1CCC2C3COC(=O)C4CC(O)C(O)CC4(C)C3CCC12C (configuration not stated) [Brassinolide] | -0.122 | -0.073
41 | O=C(/C=C/c1ccc(O)c(O)c1)OC1(C(=O)O)C[C@@H](O)C(O)[C@H](O)C1 (some centres not stated) [1-Caffeoylquinic Acid] | -0.0477 | 0.0171
42 | CCCCC[C@H](O)CC(=O)CCc1ccc(O)c(OC)c1 [6-Gingerol] | -0.0809 | 0.0839
43 | O=c1c(-c2ccc(O[C@@H]3O[C@H](CO)[C@@H](O)[C@H](O)[C@H]3O)cc2)coc2cc(O)cc(O)c12 [Sophoricoside] | 0.185 | 0.0013
44 | O=C(/C=C/c1ccc(O)cc1)C1=C(O)C(O)([C@@H]2O[C@H](CO)[C@@H](O)[C@H](O)[C@H]2O)C(O)=C([C@@H]2O[C@H](CO)[C@@H](O)[C@H](O)[C@H]2O)C1=O (some centres not stated) [Hydroxysafflor yellow A] | 0.0258 | 0.0597
45 | O=c1c(O[C@@H]2O[C@H](CO)[C@@H](O)[C@H](O)[C@H]2O)c(-c2ccc(O)c(O)c2)oc2cc(O)cc(O)c12 [Isoquercitrin] | -0.0426 | 0.0777
46 | C=C(C)[C@@H]1CC[C@]2(C(=O)O[C@@H]3O[C@H](CO[C@@H]4O[C@H](CO)[C@@H](O[C@@H]5O[C@@H](C)[C@H](O)[C@@H](O)[C@H]5O)[C@H](O)[C@H]4O)[C@@H](O)[C@H](O)[C@H]3O)CC[C@]3(C)[C@H](CC[C@@H]4[C@@]5(C)CC[C@H](O[C@@H]6OC[C@H](O)[C@H](O)[C@H]6O[C@@H]6O[C@@H](C)[C@H](O)[C@@H](O)[C@H]6O)[C@@](C)(CO)[C@@H]5CC[C@]43C)[C@@H]12 [Anemoside B4] | -0.0464 | 0.0526
47 | NC(=O)c1cccnc1 [Nicotinamide] | 0.139 | 0.186
48 | C/C=C(/C)C(=O)O[C@H]1c2cc(OC)c(OC)c(OC)c2-c2c(cc3c(c2OC)OCO3)C[C@H](C)[C@]1(C)O [Wuweizi Ester B] | -0.108 | 0.0267
49 | O=c1cc(-c2ccc(O)cc2)oc2c([C@@H]3O[C@H](CO)[C@@H](O)[C@H](O)[C@H]3O)c(O)cc(O)c12 [Vitexin] | 0.172 | 0.126
50 | CC1(C)[C@@H](O)CC[C@]2(C)[C@H]3CC=C4[C@@H]5C[C@@]6(C)C[C@H](OC6=O)[C@]5(C)CC[C@@]4(C)[C@]3(C)CC[C@@H]12 [Wilforlide A] | -0.137 | 0.00171
51 | COc1cc(O)cc(O)c1C(=O)/C=C/c1ccccc1 [Cardamonin] | 0.233 | -0.195
